Holding throughout (assay): PBM; 200 nM protein, PBS
Holding throughout (settings): dsDNA, one strand shown

The target in experiment [1] is T1, VENTX (Homo sapiens, UniProt O95231 78-163, R121Q).
T1 sequence: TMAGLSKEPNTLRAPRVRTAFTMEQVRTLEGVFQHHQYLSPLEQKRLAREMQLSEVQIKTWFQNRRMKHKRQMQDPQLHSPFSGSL

Experiment [2] deals with HOXA4 (Homo sapiens, UniProt Q00056 201-287, W262R).
Experiment [3] deals with T2, VENTX (Homo sapiens, UniProt O95231 78-163).
T2 sequence: T1 sequence with Q44R

For experiment [4], the target named is T3, VENTX (Homo sapiens, UniProt O95231 78-163, Y115F).
T3 sequence: T1 sequence with Y38F, Q44R

The target in experiment [5] is HOXA4 (Homo sapiens, UniProt Q00056 201-287, R217L).
HOXA4 (Homo sapiens, UniProt Q00056 201-287, R217L), sequence (Q00056 201-287 R217L): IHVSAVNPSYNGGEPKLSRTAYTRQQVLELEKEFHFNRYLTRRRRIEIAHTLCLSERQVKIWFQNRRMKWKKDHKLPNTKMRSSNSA
The target in experiment [6] is HOXA4 (Homo sapiens, UniProt Q00056 201-287).
HOXA4 (Homo sapiens, UniProt Q00056 201-287), sequence (Q00056 201-287): as the sequence (Q00056 201-287 R217L) above, with L17R counted along it
In experiment [7] the target is HOXA4 (Homo sapiens, UniProt Q00056 201-287, W262F).
HOXA4 (Homo sapiens, UniProt Q00056 201-287, W262F), sequence (Q00056 201-287 W262F): as the sequence (Q00056 201-287 R217L) above, with L17R, W62F counted along it
Experiment [8] concerns the target HOXB9 (Homo sapiens, UniProt P17482 171-250, T197M).
Experiment [9] concerns the target T4, PAX4 (Homo sapiens, UniProt O43316 9-242, R200K).
T4 sequence: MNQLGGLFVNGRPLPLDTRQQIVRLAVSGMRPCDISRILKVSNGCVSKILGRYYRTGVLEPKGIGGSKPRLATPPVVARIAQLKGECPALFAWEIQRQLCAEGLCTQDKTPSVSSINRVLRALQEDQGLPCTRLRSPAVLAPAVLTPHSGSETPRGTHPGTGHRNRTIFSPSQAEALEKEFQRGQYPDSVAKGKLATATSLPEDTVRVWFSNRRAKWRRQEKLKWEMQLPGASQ

The target of experiment [10] is PRRX1 (Homo sapiens, UniProt P54821 80-166, F113S).
PRRX1 (Homo sapiens, UniProt P54821 80-166, F113S), sequence (P54821 80-166 F113S): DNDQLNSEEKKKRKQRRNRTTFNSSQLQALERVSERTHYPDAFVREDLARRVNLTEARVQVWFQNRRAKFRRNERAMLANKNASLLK
The target in experiment [11] is T5, PAX4 (Homo sapiens, UniProt O43316 9-242).
T5 sequence: T4 sequence with K192R

Experiment [12] has as its target HOXB9 (Homo sapiens, UniProt P17482 171-250).
Experiment [13] addresses ALX1 (Homo sapiens, UniProt Q15699 118-204, L144V).
The target in experiment [14] is ALX3 (Homo sapiens, UniProt O95076 139-225, N203Q).
ALX3 (Homo sapiens, UniProt O95076 139-225, N203Q), sequence (O95076 139-225 N203Q): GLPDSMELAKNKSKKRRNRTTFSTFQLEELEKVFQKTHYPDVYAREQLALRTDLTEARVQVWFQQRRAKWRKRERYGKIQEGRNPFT
The target of experiment [15] is T6, PAX4 (Homo sapiens, UniProt O43316 9-242, R200Q).
T6 sequence: T4 sequence with K192Q

The target of experiment [16] is ALX1 (Homo sapiens, UniProt Q15699 118-204, L144R).
ALX1 (Homo sapiens, UniProt Q15699 118-204, L144R), sequence (Q15699 118-204 L144R): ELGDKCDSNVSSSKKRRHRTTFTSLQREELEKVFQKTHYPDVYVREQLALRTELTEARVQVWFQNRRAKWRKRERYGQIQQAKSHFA
In experiment [17] the target is T7, PAX4 (Homo sapiens, UniProt O43316 9-242, F177V).
T7 sequence: T4 sequence with F169V, K192R

Experiment [18] addresses ALX3 (Homo sapiens, UniProt O95076 139-225).
For experiment [19], the target named is T8, PAX4 (Homo sapiens, UniProt O43316 9-242, F177Y).
T8 sequence: T4 sequence with F169Y, K192R

Experiment [20] addresses ALX3 (Homo sapiens, UniProt O95076 139-225, L168Q).
For experiment [21], the target named is HOXB9 (Homo sapiens, UniProt P17482 171-250, R186Q).
HOXB9 (Homo sapiens, UniProt P17482 171-250, R186Q), sequence (P17482 171-250 R186Q): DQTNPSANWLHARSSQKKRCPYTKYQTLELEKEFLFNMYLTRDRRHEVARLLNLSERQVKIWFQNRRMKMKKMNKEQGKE
Experiment [22] deals with ALX3 (Homo sapiens, UniProt O95076 139-225, L168V).
ALX3 (Homo sapiens, UniProt O95076 139-225, L168V), sequence (O95076 139-225 L168V): as the sequence (O95076 139-225 N203Q) above, with L30V, Q65N counted along it
The target in experiment [23] is T9, PAX4 (Homo sapiens, UniProt O43316 9-242, R227W).
T9 sequence: T4 sequence with K192R, R219W

The target in experiment [24] is ALX1 (Homo sapiens, UniProt Q15699 118-204).
ALX1 (Homo sapiens, UniProt Q15699 118-204), sequence (Q15699 118-204): as the sequence (Q15699 118-204 L144R) above, with R27L counted along it
The target of experiment [25] is ALX3 (Homo sapiens, UniProt O95076 139-225, N203S).
ALX3 (Homo sapiens, UniProt O95076 139-225, N203S), sequence (O95076 139-225 N203S): as the sequence (O95076 139-225 N203Q) above, with Q65S counted along it
Experiment [26] has as its target PRRX1 (Homo sapiens, UniProt P54821 80-166).
For experiment [27], the target named is HOXC9 (Homo sapiens, UniProt P31274 178-260, K195R).
HOXC9 (Homo sapiens, UniProt P31274 178-260, K195R), sequence (P31274 178-260 K195R): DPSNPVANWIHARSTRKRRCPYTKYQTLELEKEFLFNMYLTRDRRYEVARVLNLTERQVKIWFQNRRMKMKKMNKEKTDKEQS
Experiment [28] addresses HOXC9 (Homo sapiens, UniProt P31274 178-260).
Experiment [29] has as its target HOXC9 (Homo sapiens, UniProt P31274 178-260, R193K).
In experiment [30] the target is HOXC9 (Homo sapiens, UniProt P31274 178-260, R222W).
HOXC9 (Homo sapiens, UniProt P31274 178-260, R222W), sequence (P31274 178-260 R222W): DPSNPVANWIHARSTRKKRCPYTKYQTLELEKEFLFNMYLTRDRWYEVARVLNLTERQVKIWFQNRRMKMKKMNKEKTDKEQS
For the next experiment, the target named is PITX2 (Homo sapiens, UniProt Q99697 72-157).

Numbering of substitutions follows the chain as printed.

HOXC9 (Homo sapiens, UniProt P31274 178-260), sequence (P31274 178-260): as the sequence (P31274 178-260 R222W) above, with W45R counted along it
ALX1 (Homo sapiens, UniProt Q15699 118-204, L144V), sequence (Q15699 118-204 L144V): as the sequence (Q15699 118-204 L144R) above, with R27V counted along it
HOXC9 (Homo sapiens, UniProt P31274 178-260, R193K), sequence (P31274 178-260 R193K): as the sequence (P31274 178-260 R222W) above, with R16K, W45R counted along it
HOXB9 (Homo sapiens, UniProt P17482 171-250, T197M), sequence (P17482 171-250 T197M): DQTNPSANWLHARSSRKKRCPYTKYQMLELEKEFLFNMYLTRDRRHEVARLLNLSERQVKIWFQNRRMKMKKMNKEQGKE
ALX3 (Homo sapiens, UniProt O95076 139-225), sequence (O95076 139-225): as the sequence (O95076 139-225 N203Q) above, with Q65N counted along it
PRRX1 (Homo sapiens, UniProt P54821 80-166), sequence (P54821 80-166): as the sequence (P54821 80-166 F113S) above, with S34F counted along it
ALX3 (Homo sapiens, UniProt O95076 139-225, L168Q), sequence (O95076 139-225 L168Q): as the sequence (O95076 139-225 N203Q) above, with L30Q, Q65N counted along it
HOXB9 (Homo sapiens, UniProt P17482 171-250), sequence (P17482 171-250): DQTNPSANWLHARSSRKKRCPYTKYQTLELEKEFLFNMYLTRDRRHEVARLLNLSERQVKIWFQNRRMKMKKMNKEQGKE
HOXA4 (Homo sapiens, UniProt Q00056 201-287, W262R), sequence (Q00056 201-287 W262R): as the sequence (Q00056 201-287 R217L) above, with L17R, W62R counted along it

As for CCAGGGCC, the binding signal in the experiment with VENTX [1] was 8.11 upbm affinity estimate (log intensity, higher = more binding, comparable within an allelic series); with HOXA4 [2], 9.65 upbm affinity estimate (log intensity, higher = more binding, comparable within an allelic series); with VENTX [3], 8.27 upbm affinity estimate (log intensity, higher = more binding, comparable within an allelic series); with VENTX [4], 8.19 upbm affinity estimate (log intensity, higher = more binding, comparable within an allelic series); with HOXA4 [5], 9.71 upbm affinity estimate (log intensity, higher = more binding, comparable within an allelic series); in the experiment with HOXA4 [6], 9.79 upbm affinity estimate (log intensity, higher = more binding, comparable within an allelic series). In addition, the binding signal in the experiment with HOXA4 [7] is 9.73 upbm affinity estimate (log intensity, higher = more binding, comparable within an allelic series).
Turning to CGATTAAA, in the experiment with VENTX [1], the binding signal was 10.7 upbm affinity estimate (log intensity, higher = more binding, comparable within an allelic series).
Regarding GCCGCAGC, the binding signal in the experiment with VENTX [1] was 8.08 upbm affinity estimate (log intensity, higher = more binding, comparable within an allelic series); in the experiment with HOXB9 [8], 8.46 upbm affinity estimate (log intensity, higher = more binding, comparable within an allelic series); with VENTX [3], 8.11 upbm affinity estimate (log intensity, higher = more binding, comparable within an allelic series); with PAX4 [9] it was 9.27 upbm affinity estimate (log intensity, higher = more binding, comparable within an allelic series); with PRRX1 [10] it was 9.25 upbm affinity estimate (log intensity, higher = more binding, comparable within an allelic series); in the experiment with VENTX [4], 8.14 upbm affinity estimate (log intensity, higher = more binding, comparable within an allelic series). The binding signal is 9.2 upbm affinity estimate (log intensity, higher = more binding, comparable within an allelic series) with PAX4 [11]; 8.33 upbm affinity estimate (log intensity, higher = more binding, comparable within an allelic series) with HOXB9 [12]; 6.7 upbm affinity estimate (log intensity, higher = more binding, comparable within an allelic series) with ALX1 [13]; 7.73 upbm affinity estimate (log intensity, higher = more binding, comparable within an allelic series) in the experiment with ALX3 [14]; 9.23 upbm affinity estimate (log intensity, higher = more binding, comparable within an allelic series) with PAX4 [15]; 6.73 upbm affinity estimate (log intensity, higher = more binding, comparable within an allelic series) in the experiment with ALX1 [16]. Further, the binding signal with PAX4 [17] is 9.18 upbm affinity estimate (log intensity, higher = more binding, comparable within an allelic series); in the experiment with ALX3 [18], 7.89 upbm affinity estimate (log intensity, higher = more binding, comparable within an allelic series); with PAX4 [19], 9.21 upbm affinity estimate (log intensity, higher = more binding, comparable within an allelic series); with ALX3 [20], 7.75 upbm affinity estimate (log intensity, higher = more binding, comparable within an allelic series); in the experiment with HOXB9 [21] it was 8.46 upbm affinity estimate (log intensity, higher = more binding, comparable within an allelic series); in the experiment with ALX3 [22] it was 7.74 upbm affinity estimate (log intensity, higher = more binding, comparable within an allelic series). Besides, the binding signal is 9.18 upbm affinity estimate (log intensity, higher = more binding, comparable within an allelic series) in the experiment with PAX4 [23]; 6.7 upbm affinity estimate (log intensity, higher = more binding, comparable within an allelic series) with ALX1 [24]; 7.75 upbm affinity estimate (log intensity, higher = more binding, comparable within an allelic series) in the experiment with ALX3 [25]; 9.47 upbm affinity estimate (log intensity, higher = more binding, comparable within an allelic series) with PRRX1 [26].
On to CCCCCTGA, for which the binding signal with VENTX [1] is 7.9 upbm affinity estimate (log intensity, higher = more binding, comparable within an allelic series); with HOXC9 [27], 9.31 upbm affinity estimate (log intensity, higher = more binding, comparable within an allelic series); in the experiment with VENTX [3], 7.95 upbm affinity estimate (log intensity, higher = more binding, comparable within an allelic series); with VENTX [4], 7.94 upbm affinity estimate (log intensity, higher = more binding, comparable within an allelic series); in the experiment with HOXC9 [28], 9.4 upbm affinity estimate (log intensity, higher = more binding, comparable within an allelic series); in the experiment with ALX1 [13], 6.45 upbm affinity estimate (log intensity, higher = more binding, comparable within an allelic series). Besides, the binding signal is 9.32 upbm affinity estimate (log intensity, higher = more binding, comparable within an allelic series) in the experiment with HOXC9 [29]; 6.47 upbm affinity estimate (log intensity, higher = more binding, comparable within an allelic series) with ALX1 [16]; 9.33 upbm affinity estimate (log intensity, higher = more binding, comparable within an allelic series) with HOXC9 [30]; 6.49 upbm affinity estimate (log intensity, higher = more binding, comparable within an allelic series) in the experiment with ALX1 [24].
Regarding CGGGCACG, the binding signal is 7.97 upbm affinity estimate (log intensity, higher = more binding, comparable within an allelic series) in the experiment with VENTX [1]; 9.61 upbm affinity estimate (log intensity, higher = more binding, comparable within an allelic series) with HOXC9 [27]; 7.98 upbm affinity estimate (log intensity, higher = more binding, comparable within an allelic series) in the experiment with VENTX [3]; 8.07 upbm affinity estimate (log intensity, higher = more binding, comparable within an allelic series) with VENTX [4]; 9.57 upbm affinity estimate (log intensity, higher = more binding, comparable within an allelic series) in the experiment with HOXC9 [28]; 8.22 upbm affinity estimate (log intensity, higher = more binding, comparable within an allelic series) with PITX2. The binding signal in the experiment with HOXC9 [29] was 9.49 upbm affinity estimate (log intensity, higher = more binding, comparable within an allelic series); in the experiment with HOXC9 [30], 9.66 upbm affinity estimate (log intensity, higher = more binding, comparable within an allelic series).

For the origin of these results see paper PMC11006913.
